# PfHsp40 rescue: rescue of yeast from PfHsp40 toxicity, primary screen, S. cerevisiae, ATP luminescence; actives 0.68% (n = 340,000); growth rescue, % at 12.5 µM; S. cerevisiae expressing PfHsp40, growth rescue; in the data active means growth rescue above about 28%, passing the limit was not always enough;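 further: yeast W303a lacking pdr1 and pdr3 grown in galactose medium; growth measured after three days at 30 °C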
# BJeLR lethal: MLPCN primary cell-based screen for lethality selective to Ras in HRASV12 cells | BJeLR (HRASV12) viability, CellTiter-Glo ATP luminescence, 48 h | inhibition, % (test concentration not listed) | actives 0.17% (n = 300,000); in the data active means inhibition above about 50%
# CCHF vOTU inh-1: CCHFV vOTU protease inhibitors, primary screen, biochemical, Pep-AMC substrate, fluorescence; Crimean-Congo hemorrhagic fever virus L polyprotein viral ovarian tumor (vOTU) protease …; inhibition, % at 11.5 µM; actives 0.55% (n = 370,000); AID 651958, 2012; further: 0% = vehicle wells with enzyme and 100% = no enzyme wells
# PrP UTR inh: inhibition of PrP 5' UTR reporter expression. inhibition, % (concentration not given with the values). AID 488862, 2010. cell-based PrP 5' UTR mRNA reporter, plate reader. actives 0.35% (n = 340,000); in the data active means inhibition above about 52%; further: 0 = median of the neutral control wells
# PrPC surface inh: inhibitors of human cell surface prion protein PrPC, primary screen, cell-based, TR-FRET. Major prion protein (Homo sapiens), P04156. TR-FRET read-out. inhibition, % at 13.8 µM. actives 0.43% (n = 370,000); in the data active means inhibition above about 24%; further: 0% = median of the test wells and 100% = reference compound wells
# Y pestis TopoI: Yersinia pestis topoisomerase I inhibitors, primary screen, biochemical, cleavage product accumulation, plate reader, single point. Y. pestis Topo-I cleavage product accumulation. actives 0.064% (n = 360,000). activity, % at 10 µM. DNA topoisomerase I (Yersinia pestis CO92); in the data active means activity above about 50%, passing the limit was not always enough
# CCHF vOTU inh-2: CCHFV vOTU protease inhibitors, confirmation, biochemical, Pep-AMC substrate, fluorescence. shares compounds with CCHF vOTU inh-1. Recombinant CCHFV vOTU. inhibition, % at 11.5 µM. actives 17% (n = 1,900). AID 686976, 2013
# An asterisk follows results filed as active; . = no result shown. In the library only some 2% were active in any assay of this set; here they are far more common. Unless noted, no stated cut-off is given here; in the data, active means inhibition above about 30%; inactive means the rest.
SMILES,PfHsp40 rescue,BJeLR lethal,CCHF vOTU inh-1,PrP UTR inh,PrPC surface inh,Y pestis TopoI,CCHF vOTU inh-2
CCCCCCC[C@@H](C/C=C/CCC(=O)N(C)C/C(=C/Cl)C/C(=C\C(=O)N1C[C@H](O)CC1=O)OC)OC,54*,.,31*,-10,0,26,13
CCCCCN1CCCCC(NC(=O)CSc2ccccc2)C1=O (stereo not given),.,.,-5,.,3,.,.
CCc1nnc(NS(=O)(=O)c2ccc(NC(=O)/C=C/c3ccccc3Cl)cc2)s1,1,-1,35*,-47,-5,8,5
O=C(/C=C\Nc1ccccc1Br)c1ccc2c(c1)OCO2,1,2,32*,24,6,-1,-6
CC1(C)OC(c2ccccc2)=C/C(=C/C=C2C(=O)NC(=O)NC2=O)O1,-2,-3,30*,-24,3,9,-1
CN(C1=C(N2CCCCC2)C(=O)c2ccccc2C1=O)c1ccccc1,0,-7,41*,-6,-37,-4,-3
c1ccc(COc2ccc(OCCOCCn3cncn3)cc2)cc1,0,8,12,-53,1,10,.
CCOc1ccc(S(=O)(=O)NCc2ccco2)c2ccccc12,1,4,32*,-13,-1,-1,-4
CCc1ccc([C@@H]2CC=C(C(=O)O)[C@H](c3ccc(C)cc3)N2S(=O)(=O)c2ccc(C)cc2)cc1,14,.,32*,-60,-2,14,16
CCCCNC(=O)c1ccc2nc(-c3ccco3)c(-c3ccco3)nc2c1,1,6,48*,-12,-9,5,8
O=C(COC(=O)CNS(=O)(=O)c1ccc2ccccc2c1)Nc1ccc2c(c1)OCO2,-1,-3,-5,-4,-3,14,.
COc1ccccc1N1CCN(S(=O)(=O)c2ccc3c(c2)n(C)c(=O)c(=O)n3C)CC1,.,.,0,.,6,.,.
O=C(N[C@@H](Cc1cccnc1)C(=O)N1CCC[C@H]1C(=O)NC1CCCC1)c1cccs1,.,.,8,.,-7,.,.
Oc1ccc(CN2CCCCC2)c2cccnc12,24,-3,-20,-21,-4,-2,.
C[C@@H](O[Si](c1ccccc1)(c1ccccc1)C(C)(C)C)[C@@H]1NC(=O)[C@@H]2C[C@]3(Br)c4ccccc4N(S(=O)(=O)c4ccccc4)[C@@H]3N2C1=O,.,.,.,.,3,.,.
CC1Cc2nc(SCC(N)=O)n(C)c(=O)c2S1 (stereo not given),-1,2,32*,3,-9,-10,-9
CCOc1ccc(NC(=O)CNS(=O)(=O)c2c(C)cc(C)cc2C)cc1,-1,-1,43*,-8,2,10,-16
Cc1c(Cl)cnc(NC(=O)COC(=O)c2ccc([N+](=O)[O-])s2)c1Cl,0,-7,74*,-16,-22,-8,74*
CC(=O)NC1=C(N(C)C2CCS(=O)(=O)C2)C(=O)c2ccccc2C1=O (stereo not given),-1,-7,61*,-30,-55,-2,71*
CS(=O)(=O)/C(C#N)=C/c1cccn1S(=O)(=O)c1ccccc1,-1,-5,6,-7,-5,0,.
CCCCCCCCN1C(=O)[C@@H](CC(=O)NCc2cccc(C(F)(F)F)c2)C[C@@]2(C(=O)OC)C1=C[C@H](C(C)C)O[C@@H]2C1CC1,.,.,30*,.,2,.,31*
O=C(CN1C(=O)C2CCCN2c2ncc(Cl)cc21)NCc1ccc2c(c1)OCO2 (stereo not given),2,.,-2,-21,2,20,.
NC(=O)C1C(=O)c2ccccc2C1(C[N+](=O)[O-])c1ccccc1 (stereo not given),-1,.,46*,-8,3,-1,-1
CCC1Sc2ccc(S(=O)(=O)CCC(=O)Nc3ccc(OC(F)(F)F)cc3)cc2NC1=O (stereo not given),-1,20,39*,-1,-5,3,8
O=C1C(=C(I)I)c2ccccc2-c2ccccc21,0,.,95*,-40,4,-15,55*
SMILES,PfHsp40 rescue,BJeLR lethal,CCHF vOTU inh-1,PrP UTR inh,PrPC surface inh,Y pestis TopoI,CCHF vOTU inh-2
Cc1[nH]c(=O)[nH]c(=O)c1CCSSCCc1c(C)[nH]c(=O)[nH]c1=O,.,.,4,.,-3,.,.
O=C(NCc1cccs1)C1Cc2c(-c3ccccc3Oc3ccccc3)ccnc2O1 (stereo not given),.,.,9,.,-1,36,.
O=C(NCc1cccnc1)c1ccc(S(=O)(=O)N2CCCCC2)cc1,1,3,4,-25,0,1,.
COc1ccc(-c2ccc3c(n2)CCCN3S(=O)(=O)c2cccs2)cc1,.,.,-10,.,5,.,.
CCCCCCCCN1C(=O)[C@@H](CC(=O)N2CCOCC2)C[C@@]2(C(=O)OC)C1=C[C@H](C(C)C)O[C@@H]2C1CC1,.,.,23,.,22,.,.
O=C(c1ccccc1)n1ccc2ccc(-c3ccc4ccn(Cc5ccccc5)c4c3)cc21,.,.,1,.,2,.,.
S=C(Nc1ccc2nsnc2c1)N1CCCCC1,-1,.,96*,-76,-16,9,-15
C[C@H]1c2cccc(O)c2C(O)=C2C(=O)[C@]3(O)C(O)=C(C(N)=O)C(=O)[C@@H](N(C)C)C3[C@@H](O)C21 (stereo not given in full),0,7,4,-14,4,-15,.
CCCOc1cc(N)ccc1C(=O)OCCN(CC)CC,0,.,-3,1,-4,-4,.
Cc1ccccc1Nc1c([N+](=O)[O-])cncc1[N+](=O)[O-],5,-16,30*,8,-30,-6,-7
Cc1cc2oc(=O)cc(-c3cc4ccccc4o3)c2cc1O,-1,-21,17,-27,-22,-8,.
COC(=O)C1=C(C)N(Cc2ccc(C(F)(F)F)cc2)C(=NCc2ccccc2C(F)(F)F)NC1c1ccc(C(F)(F)F)cc1 (stereo not given),.,.,15,.,6,.,.
O=C(C(=O)N1CCN(S(=O)(=O)c2ccc(Cl)cc2)CC1)c1cccc(C(F)(F)F)c1,.,.,14,.,2,.,.
Cc1cc(C)nc(SCC(=O)N(C)CC(=O)Nc2c(Cl)cccc2Cl)n1,0,-5,34*,0,-4,4,-11
O=c1oc2cc(O)c(Cl)cc2c2ccccc12,4,-1,30*,-14,4,3,-7
Cc1c(P(=S)(c2ccccc2)c2ccccc2)[n+]2ccccc2n1C,-1,7,-2,-11,0,-5,.
Cc1ccc(S(=O)(=O)Nc2ccc3ccccc3c2[N+](=O)[O-])cc1,408*,.,35*,-22,3,0,14
